# An excerpt weighted towards active compounds, which were near 1.1% of everything screened.
# HUVEC tox TNFa: cytotoxicity in TNFa-stimulated HUVEC, primary screen, cytotoxicity control for VCAM1 expression modulator project, imaging, Hoechst nuclei count | HUVEC TNFalpha-stimulated, Hoechst cell count | AID 848, 2007 | cell count reduction, % at 2 µM | actives 0.17% (n = 93,000);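 active means cell count reduction exceeding the screen mean by over 5 SD, scaled to untreated wells per plate, cut at about 78% in these data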;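 further: cells counted after 24 h of TNF alpha exposure following the 1 h pretreatment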
# F-actin modifier: modifiers of F-actin cytoskeleton organization, primary screen, imaging, HUVEC, phalloidin staining, high-content imaging; HUVEC TNFa F-actin phalloidin imaging; actives 0.18% (n = 91,000); inhibition, % at 2 µM; AID 836, 2007;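 active means inhibition above the batch mean plus 3 SD and confirmed as a hit by visual image inspection, cut at about 30% in these data, passing the limit was not always enough; inconclusive means above the inhibition threshold but rejected on visual inspection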
# E-sel TNF inh: E-selectin induction blockers in HUVEC – imaging, immunofluorescence, high content, primary screen. actives 0.71% (n = 120,000). AID 1246, 2008. inhibition, % at 2 µM. HUVEC TNFa-induced E-selectin immunofluorescence;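 active means inhibition above the batch mean plus 3 SD, and confirmed as a hit on visual image review, cut at about 43% in these data; inconclusive means passes the inhibition cutoff but fails visual image review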;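 further: 0% = TNF-stimulated DMSO wells and 100% = unstimulated control wells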
# VCAM1 TNFa inh: inhibitors of TNFa-induced VCAM1 expression, primary screen, imaging, HUVEC, TNFa stimulus, immunofluorescence | HUVEC TNFa-induced VCAM-1 immunofluorescence, high-content imaging | inhibition, % at 2 µM | actives 0.48% (n = 95,000);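 active means inhibition above the batch mean plus 3 SD, with images confirmed as a hit by eye, cut at about 37% in these data; inconclusive means inhibition above that limit but hit not confirmed in images; inactive means inhibition not above that limit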;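 further: 0% = TNF-stimulated DMSO wells and 100% = unstimulated control wells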
# * marks the source's active call; other numbers are inactive results; u = inconclusive; x = no result shown.
SMILES,HUVEC tox TNFa,F-actin modifier,E-sel TNF inh,VCAM1 TNFa inh
O=C1NC2(CCCCC2)C(=O)N1Cc1ccc([N+](=O)[O-])cc1,x,x,-38.0,x
O=C1Nc2ccc(S(=O)(=O)N3CCCC3)c3cccc1c23,-12.5,-2.1,18.4,-14.3
Cc1cc(C)c(S(=O)(=O)c2ccccc2C)c(OCC(C)(C)C)n1,-24.8,39.6,-4.7,13.5
c1nc(NCCN2CCOCC2)c2c3c(sc2n1)CCCCC3,-11.1,9.3,x,-13.7
Cc1nc(-c2cccnc2)sc1C(=O)Nc1ccc(C(F)(F)F)cc1,17.7,23.2,9.7,-0.3
Cc1cc(NC(=O)CN(C)S(=O)(=O)c2cccc(Cl)c2)no1,x,x,-6.5,x
CCOc1cc(C(=O)NCc2ccc(-c3nc4ccccc4o3)cc2)cc(OCC)c1OCC,x,1.2,66.4*,-26.5
COC(=O)CN(c1ccc(F)cc1)S(=O)(=O)c1ccc2c(c1)OCCO2,2.5,96.3*,-1.4,28.6
CC(C)(C)c1ccc(C(=O)OCCNC(=O)c2c(Cl)nc3ccccn23)cc1,0.4,-10.9,22.1,-0.6
COc1ccc(CCN(C)c2ccc(S(=O)(=O)N3CCCC3)cn2)cc1OC,x,x,76.2*,x
C=CCn1c(SCC(=O)N2CCc3ccccc3C2)nc2sc(C)cc2c1=O,0.3,-4.2,11.5,7.8
Cc1nc(-c2cccnc2)sc1C(=O)Nc1cccc(C(F)(F)F)c1,-22.5,52.3*,23.6,7.3
CCCS(=O)(=O)N1CCC(C(=O)NCCCOC)CC1,-2.6,2.0,100.0*,-10.4
Cc1ccc(C(=O)c2c(NC(=O)c3ccccc3C)sc(C)c2C)cc1,-29.4,10.0,99.9*,-0.5
Cc1cc(C)cc(C(=O)Oc2coc(CSc3nnc(NC(=O)C4CC4)s3)cc2=O)c1,x,x,61.1*,x
Fc1cccc(F)c1CSc1nc2ccccc2[nH]1,-30.1,x,74.8*,-9.4
CCC(C)[C@@H](NC(=O)OC(C)(C)C)c1nnc(S(=O)(=O)Cc2cccc(C)c2)o1 (stereo not given in full),-9.0,27.6,x,42.5*
CCS(=O)(=O)N1CCC(C(=O)NCCCOC)CC1,-8.4,-36.5,x,12.6
c1ccc(Nc2nc3ccccc3n3cnnc23)cc1,x,x,87.2*,x
COC(=O)c1ccccc1NC(=O)CC(NCc1ccccc1)C(=O)O (stereo not given),x,-9.6,-21.4,-20.8
Cc1ccc(NS(=O)(=O)c2cc(C(=O)NCCSC3CCCCC3)ccc2C)cc1,-17.0,47.9*,-11.5,7.8
COc1ccccc1-n1cnc2cc(NCc3cccs3)ccc21,51.5,31.7*,-8.7,82.3*
O=C1Nc2ccc(S(=O)(=O)N3CCOCC3)c3cccc1c23,-22.9,-10.2,14.9,89.2*
COCCCNC(=S)N1CCN(c2ccc([N+](=O)[O-])cc2)CC1,x,x,64.7*,x
Cc1ccc(-c2nc(CSCC(=O)Nc3cc(C)on3)c(C)o2)cc1,88.9*,-9.1,x,38.3
SMILES,HUVEC tox TNFa,F-actin modifier,E-sel TNF inh,VCAM1 TNFa inh
COc1ccc(C(=O)NC(=S)NCc2ccc(-c3nc4ccccc4o3)cc2)cc1OC,1.7,-5.9,7.7,-8.9
O=C1OCC(CO)(CO)N=C1NNc1ccccc1Cl,-34.0,31.3*,-15.7,-6.2
CN(C)c1nc(N(C)C)nc(N(C#N)CCOc2ccccc2)n1,-2.9,8.3,-0.7,97.2*
CCOC(=O)C1CCC(CNCc2ccc(Cl)cc2)CC1 (stereo not given),x,x,18.5,x
Cc1ccc(CNCC(O)(c2ccccc2)c2ccc(Cl)cc2)cc1 (stereo not given),x,x,67.3*,x
Cc1noc(C)c1CSc1nc2ccccc2[nH]1,-20.8,-16.4,-3.2,6.2
CN(C)CCNC(=O)c1cc2sc3ccccc3c2s1,x,x,-16.9,x
Cc1ccccc1CS(=O)(=O)c1nnc([C@H](Cc2ccccc2)NC(=O)OC(C)(C)C)o1,9.3,20.3,19.0,74.9*
O=C1CCCC2=C1C(c1ccsc1)CC(=O)N2c1ccccc1 (stereo not given),0.0,7.5,35.5,11.5
O=C(O)Cc1ccc2oc(-c3cccnc3)nc2c1,x,x,-12.6,x
CCOC(=O)C1=C(c2ccccc2)N(C)C(=O)NC1c1ccc(O)c(OC)c1 (stereo not given),-13.3,-12.4,65.9*,14.8
CN(c1ccccc1)S(=O)(=O)c1cccc(C(=O)N2CCN(c3ccccn3)CC2)c1,81.5*,-29.4,x,42.1
COC(=O)CN(c1ccc2c(c1)OCCO2)S(=O)(=O)c1ccccc1,7.0,-8.2,10.5,10.2
COc1ccc2c(c1)SC1=NCCS(=O)(=O)N12,79.6*,-19.5,x,60.9
O=Cc1s/c(=N\S(=O)(=O)c2ccccc2)n(CCCCl)c1Cl,x,x,72.3*,x
CCN(CC)C(=O)Cn1c(=O)n(CCCC(=O)NCc2ccccc2)c(=O)c2sccc21,x,x,1.4,x
COC(=O)c1ccccc1NC(NC(=O)c1ccco1)C(=O)c1ccc(C)cc1 (stereo not given),86.3*,21.0,6.1,61.5*
c1ccc2c(c1)nc(NC1CCCCC1)c1nncn12,-16.3,12.4,x,9.1
Cc1[nH]c2ccccc2c1C(=O)CSc1n[nH]c(N)n1,x,x,17.3,x
O=[N+]([O-])c1ccc(Sc2nc3ccccc3o2)c([N+](=O)[O-])c1,34.8,-19.5,38.3,73.2*
O=c1c2ccccc2c(/C=N/c2n[nH]c(CCCO)n2)c(O)n1-c1ccccc1Cl,x,x,-16.5,x
O=C(NNC(=O)c1ccccc1Br)c1ccc(SCC2CCCO2)c([N+](=O)[O-])c1 (stereo not given),8.9,13.0,-7.4,4.8
Cc1ccc(NC(=O)N2CCC(C(=O)NCCC3=CCCCC3)CC2)cc1,13.5,-4.5,40.0*,3.9
Cc1ccc(C2CC(=O)N(c3ccc(F)cc3)C3=C2C(=O)CCC3)cc1 (stereo not given),13.0,22.6,100.0*,3.8
CCOC(=O)C1=C(c2ccccc2)NC(=O)NC1c1ccc(O)c(OCC)c1 (stereo not given),x,x,-2.9,x
SMILES,HUVEC tox TNFa,F-actin modifier,E-sel TNF inh,VCAM1 TNFa inh
O=C(NCCCN1CCOCC1)c1sc2ccccc2c1Cl,x,x,-11.8,x
CC(C)(C)OC(=O)N[C@@H](Cc1ccccc1)c1nnc(S(=O)(=O)Cc2ccccc2)o1,-14.2,27.8,17.6,7.5
CS(=O)(=O)N1CCN(C(=O)NC2CCCCC2)CC1,x,x,2.9,x
c1nc(NCCN2CCOCC2)c2sc3nc(N4CCOCC4)c4c(c3c2n1)CCC4,x,x,65.5*,x
O=C(O)c1nc(-c2ccccc2)n(-c2cccc(C(F)(F)F)c2)n1,x,x,-17.9,x
COc1cccc(CNc2ccc(F)c(Cl)c2)c1,5.8,-1.7,100.0*,13.5
OC(c1ccccn1)c1c[nH]c2ccccc12 (stereo not given),-13.3,67.1*,3.6,5.1
COc1ccc(/C=C/C2=CCN(Cc3ccc(OC)cc3)CC2)cc1,x,x,-19.1,x
Cc1cc(SCc2cc(=O)[nH]c3ccccc23)nc2ccccc12,34.0,-2.4,64.0*,17.9
